sPLA2-III inh: Inhibits HGIII-sPLA2 liposome hydrolysis, primary screen | QFRET BODIPY PC-A2 liposome hydrolysis, fluorescence | actives 0.56% (n = 370,000) | inhibition, % at 12.2 µM | Q9NZ20;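 active means inhibition above mean plus 3 SD of compounds lying within the high and low control bounds, cut at about 19% in these data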
PLCb3 inh: PLC-beta3 (human) inhibition, primary screen. Q01970. Purified PLC-beta3, fluorogenic substrate, fluorescence. inhibition, % at 12.2 µM. actives 0.18% (n = 370,000). AID 720704; in the data active means inhibition above about 11%
ADAM17 inh: inhibitors of human ADAM17 | recombinant ADAM17, EDANS/DABCYL FRET peptide cleavage | inhibition, % at 6.95 µM | actives 0.83% (n = 370,000);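 active means inhibition above the mean of compounds lying between control limits plus 3 SD, set per campaign, cut at about 8.5% in these data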
Target sequence (P78536 215-824 limits assumed): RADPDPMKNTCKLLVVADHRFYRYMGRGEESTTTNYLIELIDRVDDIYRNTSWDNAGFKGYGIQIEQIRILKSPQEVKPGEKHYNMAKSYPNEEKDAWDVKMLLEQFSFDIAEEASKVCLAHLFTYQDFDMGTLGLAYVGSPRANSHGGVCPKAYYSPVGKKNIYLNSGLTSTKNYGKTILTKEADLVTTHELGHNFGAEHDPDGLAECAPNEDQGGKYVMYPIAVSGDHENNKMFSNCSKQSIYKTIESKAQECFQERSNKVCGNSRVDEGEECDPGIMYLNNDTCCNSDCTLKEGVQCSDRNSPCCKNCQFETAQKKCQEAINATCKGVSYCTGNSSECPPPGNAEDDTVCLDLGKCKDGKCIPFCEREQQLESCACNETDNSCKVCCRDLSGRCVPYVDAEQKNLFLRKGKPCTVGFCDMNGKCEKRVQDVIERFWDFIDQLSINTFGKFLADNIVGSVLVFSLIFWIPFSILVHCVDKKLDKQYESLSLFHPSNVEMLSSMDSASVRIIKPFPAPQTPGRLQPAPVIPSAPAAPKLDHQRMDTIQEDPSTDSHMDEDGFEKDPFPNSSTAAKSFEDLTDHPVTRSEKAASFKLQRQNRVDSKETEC
ADAM10 inh: ADAM10 inhibition, QFRET primary screen | inhibition, % at 7 µM | AID 720582 | recombinant ADAM10, EDANS/DABCYL FRET peptide cleavage, 3 h | actives 0.62% (n = 370,000);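 active means inhibition above a per-campaign cutoff equal to the mean of compounds falling between control-based bounds plus 3 SD, cut at about 20% in these data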
PLC-gamma1 inh: inhibitors of human phospholipase C gamma1; AID 720700; purified PLC-gamma1, fluorogenic substrate, fluorescence; actives 0.84% (n = 370,000); P19174; inhibition, % at 12.2 µM; in the data active means inhibition above about 9.5%
proKLK7 act: activates the human kallikrein-7 zymogen. P49862. purified proKLK7, EDANS-DABCYL substrate fluorescence; 100% is mature enzyme control, 0% vehicle. activation, % at 7 µM. actives 0.9% (n = 370,000). AID 652039;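 active means activation above the mean of all tested compounds plus 3 SD, computed per campaign excluding outliers beyond control limits, cut at about 13% in these data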
KLK7 act conf: confirmation of human kallikrein-7 zymogen activators | shares compounds with proKLK7 act | purified proKLK7, EDANS-DABCYL substrate fluorescence; scaled: vehicle 0, mature enzyme 100 | activation, % at 7 µM | actives 68% (n = 3,200);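 active means activation, as change over the incubation, above the mean of all tested compounds plus 3 SD, cut at about 13% in these data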
EDANS interfere: fluorescence interference counter-screen for KLK7 activators. shares compounds with proKLK7 act. EDANS-DABCYL substrate fluorescence interference, no enzyme, 4 h; solvent 0%, active enzyme control 100%. activation, % at 7 µM. actives 80% (n = 3,200). AID 686952;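 active means activation above the all-compound mean plus 3 SD, ignoring values outside control-based bounds, cut at about 4.8% in these data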;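 further: value is the 4 h activation minus the activation read at time zero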
EDANS interf: optically interferes with EDANS-DABCYL fluorescence, kallikrein-7 activator counter-screen | shares compounds with proKLK7 act | EDANS-DABCYL peptide fluorescence interference, no enzyme | EC50, µM | actives 20% (n = 250) | AID 720493;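 active means compounds that raise the fluorescence signal in this interference counterscreen, with EC50 at or below 10 µM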;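 further: intact quenched peptide substrate alone read at 355 nm excitation and 520 nm emission; signal is fluorescence gain from T0 to T4 after four hours at room temperature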
Numbers stand for hits. This is a sample that favours compounds with a hit; in the whole collection about 3.4% have one here.

`CC12CCC3c4ccc(OCCCO)c([N+](=O)[O-])c4CCC3C1CCC2=O` (stereo not given) gave sPLA2-III inh inactive, PLCb3 inh inactive, ADAM17 inh inactive, ADAM10 inh inactive, PLC-gamma1 inh inactive and proKLK7 act inactive.
Screening Nc1c2c(nc3ccccc13)N(c1ccccc1)CC2 returned sPLA2-III inh inactive, PLCb3 inh inactive, ADAM17 inh inactive, ADAM10 inh inactive, PLC-gamma1 inh inactive, proKLK7 act 70, KLK7 act conf 20 and EDANS interfere 21.
Screening Cc1c(O)ccc2c3c(c(=O)oc12)CCC(C)C3 (stereo not given) returned sPLA2-III inh inactive, PLCb3 inh inactive, ADAM17 inh inactive, ADAM10 inh inactive, PLC-gamma1 inh inactive, proKLK7 act 39, KLK7 act conf 63 and EDANS interfere 84.
`CNC(=S)NNC(=O)c1cccc(N(C)C)c1` gave sPLA2-III inh inactive, PLCb3 inh inactive, ADAM17 inh inactive, ADAM10 inh inactive, PLC-gamma1 inh inactive, proKLK7 act 14.3, KLK7 act conf 12.9 and EDANS interfere 12.1.
Screening COc1cccc(C=Nc2ccccc2C(=O)Nc2nccs2)c1OC returned sPLA2-III inh inactive, PLCb3 inh inactive, ADAM17 inh inactive, ADAM10 inh inactive, PLC-gamma1 inh inactive, proKLK7 act 25, KLK7 act conf inactive and EDANS interfere inactive.
For C=CCN1[C@H](C#N)[C@@H](c2ccc(C#Cc3cccnc3)cc2)[C@H]1CO the results were sPLA2-III inh inactive, PLCb3 inh inactive, ADAM17 inh inactive, ADAM10 inh inactive, PLC-gamma1 inh inactive and proKLK7 act inactive.
`CCCNC(=O)NC(=O)COC(=O)c1cccc(NS(=O)(=O)c2ccc(F)c(F)c2)c1` gave sPLA2-III inh inactive, PLCb3 inh inactive, ADAM17 inh inactive, ADAM10 inh inactive, PLC-gamma1 inh inactive and proKLK7 act inactive.
Screening CCOC(=O)[C@H](Cc1ccccc1)NC(=O)[C@H]1C[C@@]2(N3CCCCC3)c3ccccc3N(C(=O)OC(C)(C)C)[C@H]2N1C(=O)OC(C)(C)C returned sPLA2-III inh inactive, PLCb3 inh inactive, ADAM17 inh inactive, ADAM10 inh inactive, PLC-gamma1 inh inactive and proKLK7 act inactive.
COc1ccc(/C=N/NC(=O)c2cc3c(ccc4ccccc43)o2)cc1OC was read as sPLA2-III inh inactive, PLCb3 inh inactive, ADAM17 inh inactive, ADAM10 inh inactive, PLC-gamma1 inh inactive, proKLK7 act 43, KLK7 act conf 58, EDANS interfere 4.5 and EDANS interf inactive.
Screening CCCOc1nc2ccccc2cc1/C=C/C(=O)O returned sPLA2-III inh inactive, PLCb3 inh inactive, ADAM17 inh inactive, ADAM10 inh inactive, PLC-gamma1 inh inactive, proKLK7 act 17, KLK7 act conf inactive and EDANS interfere 11.
CCCCN(C)Cc1c(O)ccc2c(-c3ccccc3)cc(=O)oc12 was read as sPLA2-III inh inactive, PLCb3 inh inactive, ADAM17 inh inactive, ADAM10 inh inactive, PLC-gamma1 inh inactive, proKLK7 act 17, KLK7 act conf 17 and EDANS interfere 23.
For C[N+]1(C)[C@H]2CC[C@H]1CC(OC(=O)C(O)c1ccccc1)C2 (stereo not given in full) the results were sPLA2-III inh inactive, PLCb3 inh inactive, ADAM17 inh inactive, ADAM10 inh inactive, PLC-gamma1 inh inactive and proKLK7 act inactive.
For CC(=O)COc1ccc2c3c(c(=O)oc2c1C)CCCCC3 the results were sPLA2-III inh inactive, PLCb3 inh inactive, ADAM17 inh inactive, ADAM10 inh inactive, PLC-gamma1 inh inactive and proKLK7 act inactive.
O=C(Nc1ccc(F)cc1)Nc1c(-c2ccc(F)cc2)nc2ncccn12 was read as sPLA2-III inh inactive, PLCb3 inh inactive, ADAM17 inh inactive, ADAM10 inh inactive, PLC-gamma1 inh inactive, proKLK7 act 15, KLK7 act conf inactive and EDANS interfere 5.1.
`CC(=O)c1c(C)nc2nonc2c1N` gave sPLA2-III inh inactive, PLCb3 inh inactive, ADAM17 inh inactive, ADAM10 inh inactive, PLC-gamma1 inh inactive, proKLK7 act 15.8, KLK7 act conf 32.8 and EDANS interfere 37.8.
`Cc1c(OC(=O)CNC(=O)OC(C)(C)C)ccc2c3c(c(=O)oc12)CCC3` gave sPLA2-III inh inactive, PLCb3 inh inactive, ADAM17 inh inactive, ADAM10 inh inactive, PLC-gamma1 inh inactive, proKLK7 act 418, KLK7 act conf 463 and EDANS interfere 485.
Screening Cn1c(C(=O)NCCN2CCOCC2)cc2c(=O)n3ccccc3nc21 returned sPLA2-III inh inactive, PLCb3 inh inactive, ADAM17 inh inactive, ADAM10 inh inactive, PLC-gamma1 inh inactive, proKLK7 act 59.7, KLK7 act conf 66.9 and EDANS interfere 74.2.
Screening CCc1cc(=O)oc2c3c(cc(OCC(=O)NCCCCCC(=O)O)c12)OC(C)(C)CC3 returned sPLA2-III inh inactive, PLCb3 inh inactive, ADAM17 inh inactive, ADAM10 inh inactive, PLC-gamma1 inh inactive, proKLK7 act 30.0, KLK7 act conf 57.0 and EDANS interfere 63.9.
CCCCN(CC)Cc1c(O)ccc2c(-c3ccccc3)cc(=O)oc12 was read as sPLA2-III inh inactive, PLCb3 inh inactive, ADAM17 inh inactive, ADAM10 inh inactive, PLC-gamma1 inh inactive and proKLK7 act inactive.
For Cc1cc(=O)oc2c3c(cc(OCC(=O)NCc4ccncc4)c12)OC(C)(C)CC3 the results were sPLA2-III inh inactive, PLCb3 inh inactive, ADAM17 inh inactive, ADAM10 inh inactive, PLC-gamma1 inh inactive, proKLK7 act 23.2, KLK7 act conf 36.6, EDANS interfere inactive and EDANS interf inactive.
Screening CCOC(=O)[C@@]12CCC3=C1N(CCC3)C(=O)[C@H](CC(=O)NCc1ccc(C)o1)C2 returned sPLA2-III inh inactive, PLCb3 inh inactive, ADAM17 inh inactive, ADAM10 inh inactive, PLC-gamma1 inh inactive and proKLK7 act inactive.
`Nc1c(O)ccc2c1C(=O)c1ccccc1C2=O` gave sPLA2-III inh inactive, PLCb3 inh inactive, ADAM17 inh inactive, ADAM10 inh inactive, PLC-gamma1 inh inactive and proKLK7 act inactive.
`O=C(Nc1c(-c2ccccc2)nc2ncccn12)c1ccc(F)cc1` gave sPLA2-III inh inactive, PLCb3 inh inactive, ADAM17 inh inactive, ADAM10 inh inactive, PLC-gamma1 inh inactive, proKLK7 act 14, KLK7 act conf inactive and EDANS interfere 11.

Screens: PubChem, The Scripps Research Institute Molecular Screening Center
